Experimental data reported in PubChem BioAssay (EPA / NIEHS).
Calls of active or inactive are those of the source. The calls were made as follows: active = hit-call score of the fitted dose curve at least 0.9, where 1 is the maximum; inactive = score below 0.9.

Read-out: MicroRNA 122 (MIR122), gene 406906
Assay: LTEA_HepaRG_MIR122: Life Technologies and Expression Analysis (LTEA) Assay for MicroRNA 122 (MIR122) using HepaRG (AID 2283516)
Conditions: mRNA level, 48 h; actives raise or lower the signal
Protocol: LTEA_HepaRG is a cell based, multiplexed-readout assay that uses HepaRG, a human liver cell line, with measurements taken at 48 hours after chemical dosing on a 96-well plate.LTEA_HepaRG_MIR122 is one of 102 assay component(s) measured in the LTEA HepaRG cell culture assay. It is a marker of MicroRNA.Data from the assay component LTEA_HepaRG_MIR122 was analyzed into 1 endpoint. This assay endpoint, LTEA_HepaRG_MIR122, was analyzed with bidirectional fitting relative to DMSO as the negative control and baseline of activity. Using a type of inducible reporter, measures of mRNA induction for gain or loss-of-signal activity can be used to understand regulation of transcription factor activity. To generalize the intended target to other relatable targets, this assay endpoint is annotated to the microrna intended target family, where the subfamily is post-transcriptional regulation.
A total of 1060 chemcials from the ToxCast library were tested in eight-point concentration-response experiments. Cell culture and cytotoxicity assays were conducted at Thermo Fisher Scientific's Custom Services facility (Madison, WI). A single lot of human HepaRG cells (Thermo Fisher Scientific, Frederick, MD) was used for the cell culture experiments. 96-well format collagen type I coated plates of human HepaRG cells were prepared using established methods. Briefly, cryopreserved HepaRG cells were thawed, plated at a density of approximately 100,000 cells/well in HepaRG Thaw, Plate, and General Purpose media (HPRG770, Thermo Fisher Scientific), and incubated for 48 hours. 0.5% DMSO was selected as vehicle control to balance the requisite need of DMSO in HepaRG cultures to maintain differentiation (for example, baseline metabolism, proportions of hepatocytes vs. cholangiocytes), while enabling further hepatic receptor pathway activation (for example, PXR and CAR) in response to chemical exposure. 48 hours after plating, the culture medium was replaced with HepaRG Serum-Free Incudtion Media. Cells were exposed to each test chemical in duplicate and maintained in CO2 incubators for another 48 hours. Chemical plates were thawed to room temperature and 200x concentrations of treatment groups were prepared. 8-point conentration-reponse curves were made with the highest exposure at 100 uM, followed by half-log dilutions, all in 0.5% DMSO. Each test plate contained variouse controls, induction positive controls (1mM phenobarbital), cytotoxicity positive controls ([…] aflatoxin B1), vehicle controls (0.5% DMSO), and total lysis controls (0.5% DMSO). Cell morphology images were taken using an Essen IncuCyte FLR automated microscope, with six 96-well plates imaged in about 24 minutes. Images were captured and exported and JPEG files. Spent culture media was transfered to black-well plates for the LDH assay, and remaining media was sorted at -80 C for later use. Cells were treated with RLT buffer and frozen until shipped for gene expression analysis. Total RNA was isolated from the cell suspension in 75 uL of Buffer RLT (Qiagen, Germantown, MD 20874) by Quintiles/Expression Analysis (Durham, NC) using a custom isolation procedure. Total RNA from each plate well was transferred to a preamplification plate. Fluidigm's 96.96 Dynamic ArrayTM (Fluidigm, Amsterdam, the Netherlands) technology was used for gene expression analyses by quantitative reverse transcription polymerase chain reaction (qRT-PCR, performed by Quintiles/Expression Analysis, Durham, NC)89. Standard TaqManTM Assays (Applied Biosystems/ThermoFisher Scientific, Foster City, CA) were used to assess the expression of 93 genes selected based on their selectivity and sensitivity to important hepatic receptors known to be modulated by environmental chemicals; importance in human hepatocyte functionality; and hepatotoxicity. […]

SMILES	outcome	AC50
C#CC(C)(C)NC(=O)c1cc(Cl)cc(Cl)c1	inactive	–
CC(C1CC1)C(O)(Cn1cncn1)c1ccc(Cl)cc1 (stereo not given)	inactive	–
CSc1nnc(C(C)(C)C)c(=O)n1N	inactive	–
C=C(C)[C@H]1Cc2c(ccc3c2O[C@@H]2COc4cc(OC)c(OC)cc4[C@@H]2C3=O)O1	–	1.32 µM (active)
CC(COc1ccc(Oc2ccccc2)cc1)Oc1ccccn1 (stereo not given)	inactive	–
CC(=NC#N)N(C)Cc1ccc(Cl)nc1	inactive	–
CNc1cnn(-c2cccc(C(F)(F)F)c2)c(=O)c1Cl	inactive	–
CNC(=O)ON=C(C)SC	inactive	–
CCC(CC)Nc1c([N+](=O)[O-])cc(C)c(C)c1[N+](=O)[O-]	inactive	–
CSC1=N[C@@](C)(c2ccccc2)C(=O)N1Nc1ccccc1	–	50 µM (active)
CCOP(=O)(NC(C)C)Oc1ccc(SC)c(C)c1 (stereo not given)	inactive	–
COP(=O)(OC)C(O)C(Cl)(Cl)Cl (stereo not given)	inactive	–
N#CSCSC#N	–	65.1 µM (active)
Cc1cc(C2CC2)nc(Nc2ccccc2)n1	inactive	–
CNC(=O)ON=C(SC)C(=O)N(C)C	inactive	–
CCOP(=S)(OCC)SCCSCC	inactive	–
CON=C(C(=O)OC)c1ccccc1CON=C(C)c1cccc(C(F)(F)F)c1	inactive	–
C[N+]1(C)CCCCC1	inactive	–
CCOC(=O)CC(SP(=O)(OC)OC)C(=O)OCC (stereo not given)	inactive	–
Cc1ccn2nc(S(=O)(=O)Nc3c(F)cccc3F)nc2n1	inactive	–

SMILES	outcome	AC50
COc1cc(OC)nc(Sc2cccc(Cl)c2C(=O)O)n1	inactive	–
CCc1cnc(C2=NC(C)(C(C)C)C(=O)N2)c(C(=O)O)c1 (stereo not given)	inactive	–
CCC(=O)Nc1ccc(Cl)c(Cl)c1	inactive	–
CCCSP(=O)(OCC)SCCC	inactive	–
CCOC(=O)COc1cc(-c2nn(C)c(OC(F)F)c2Cl)c(F)cc1Cl	inactive	–
O=[N+]([O-])c1cc(C(F)(F)F)c(Cl)c([N+](=O)[O-])c1Nc1ncc(C(F)(F)F)cc1Cl	–	15.8 µM (active)
CCC(=NOC/C=C/Cl)C1=C(O)CC(C2CCOCC2)CC1=O (stereo not given)	inactive	–
COP(=O)(NC(C)=O)SC (stereo not given)	inactive	–
CC1(C(=O)Nc2ccc(O)c(Cl)c2Cl)CCCCC1	inactive	–
CCCSP(=O)(OCC)Oc1ccc(Br)cc1Cl (stereo not given)	inactive	–
CNC(=O)Oc1cccc2c1OC(C)(C)O2	inactive	–
O=C(O)c1cc(Oc2ccc(C(F)(F)F)cc2Cl)ccc1[N+](=O)[O-]	inactive	–
CCOP(=S)(OCC)Oc1ccc([N+](=O)[O-])cc1	inactive	–
CCOP(=O)(SC(C)CC)N1CCSC1=O (stereo not given)	inactive	–
Nc1c(Cl)cc([N+](=O)[O-])cc1Cl	–	50 µM (active)
CN(C)NC(=O)CCC(=O)O	inactive	–
C[Si](Cn1cncn1)(c1ccc(F)cc1)c1ccc(F)cc1	–	61.4 µM (active)
CCCCOC(=O)[C@@H](C)Oc1ccc(Oc2ccc(C#N)cc2F)cc1	inactive	–
CC(Oc1cccc(Cl)c1)C(=O)O (stereo not given)	inactive	–
CN1COCN(Cc2cnc(Cl)s2)C1=N[N+](=O)[O-]	inactive	–
